The record followed here is PubChem BioAssay AID488857 (Sanford-Burnham Center for Chemical Genomics, 2010).

Hit rate of the full screen: of about 1,400 compounds, about 560 (40%) were called active. So high a share suggests a set chosen from earlier hits. This is one part of the list. A number with no mark means an inactive call.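 The calls were made as follows: active = mean inhibition over duplicate tests at 10 µM above 50%; inactive = the rest.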

The term inhibition denotes the share of the control response that was lost under treatment.

The test can be described thus: ASC/caspase-1 reporter retest in S. cerevisiae at one dose, specificity check for NALP1 project (AID 488857). Conditions: S. cerevisiae ASC/Caspase-1, beta-galactosidase luminescence, 24 h; at 10 µM; stronger effect = higher value.
Consider `CC[n+]1c(/C=C/c2ccc(N(C)C)cc2)ccc2ccccc21`, for which the inhibition is 96.5% (active).

For `O=C1c2ccccc2C(=O)c2c1ncn2-c1ccccc1`, the inhibition is 45.6%.

For `CC[n+]1c(/C=C2\Sc3ccccc3N2C)ccc2cccc(C)c21`, the inhibition is 98.1% (active).

As for `Cc1c(C)c2cc(Cl)c(O)c(CN3CCCCC3)c2oc1=O`, the inhibition is 35.6%.

As to `Cn1c2ccccc2c(=O)c2c(=O)n(C3CCCCCC3)c(C3CCCCC3)nc21`, the inhibition was 53.2% (active).

For the compound `O=C(CC(O)(C(F)(F)F)C(F)(F)F)Nc1ccc(Cl)c(Cl)c1`, the inhibition was 97% (active).

In the case of `OCCn1c(-c2ccc(F)cc2)csc1=Nc1ccccc1`, the inhibition is 46.5%.

As to `Cc1ccc(CN2CCN(/N=C/c3ccc(C(F)(F)F)cc3)CC2)c(C)c1`, the inhibition is 50.5% (active).

Take `COc1ccc(NC(=S)N(C(C)C)C2CCN(C(C)C)CC2)cc1Cl`: the inhibition was 25.9%.

Turning to `Cc1ccc2cc(CN(Cc3ccco3)C(=O)NC3CCCCC3)c(=O)[nH]c2c1C`, the inhibition was 42.8%.

Turning to `CN(C#N)c1nc(Cl)nc(Nc2cccc(Cl)c2)n1`, the inhibition is 28.1%.

Consider `CCOC(=O)c1ccc(N2CCOCC2)c(NC(=O)COCC(=O)O)c1`, for which the inhibition was 9.9%.

Turning to `O=C(/C=C\Nc1cccc(F)c1)c1cccs1`, the inhibition was 47.2%.

Regarding `CCc1ccc(C(=O)NC(CC(C)C)C(=O)O)cc1` (configuration not stated), the inhibition is 46.8%.

`COc1ccc(CCNC(=O)CN2CCC(C)CC2)cc1OC`: the inhibition was 28.1%.

On to `COc1cc(S(=O)(=O)NCc2cccnc2)ccc1F`, for which the inhibition is 46.6%.

Take `O=C(O)c1ccc2c(c1)N(Cc1cccc(F)c1)C(=O)CS2`: the inhibition is 19.6%.

Turning to `CC1=C(C(=O)Nc2ccc(Cl)cc2)C(c2ccncc2)C(C#N)=C(SCC(N)=O)N1` (configuration not stated), the inhibition was 30.2%.

`S=C(NCCc1ccccc1)Nc1ccc(Br)cc1`: the inhibition is 90.7% (active).

For `CCc1cccc(OCCN2CCCC2)c1`, the inhibition was 41.1%.

Consider `COc1cccc(C2c3c(-c4ccccc4O)n[nH]c3C(=O)N2Cc2ccco2)c1` (configuration not stated), for which the inhibition was 47.1%.

Regarding `CN1c2ccccc2-c2nc3ccccc3n2C1c1cccs1` (configuration not stated), the inhibition was 62.9% (active).

For the compound `OC(COCc1ccc2c(c1)OCO2)CN1CCN(Cc2ccccc2)CC1` (configuration not stated), the inhibition is 35.2%.

`Nc1ccc2c(c1)C/C(=C/c1ccco1)C2=O`: the inhibition is 21.8%.

For `CCCCCCC(=O)N(O)C1CC(=O)N(Cc2ccccc2)C1=O` (configuration not stated), the inhibition was 27.9%.

Turning to `O=C(Nc1ccc(Cl)c(Cl)c1)Oc1ccc(NC(=O)c2ccco2)cc1`, the inhibition is 54.6% (active).

Consider `CN(C)CCCN(C(=O)c1ccc2c(c1)CCCC2)c1nc2ccc(F)cc2s1`, for which the inhibition is 61.3% (active).
